Laboratory results taken from the supplement of paper PMC7184167.
Structures can show the parent of a compound that is named as a salt.

The molecules below were run on replication-induced senescent mouse newborn dermal fibroblasts (NBF) (assay: relative cell viability of senescent cells (fraction); higher = less killing of senescent cells). Settings: 1 µM; 3 days.
Description: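 Replication-induced senescent newborn mouse skin fibroblasts (NBFs) in 24-well plates were treated with a Selleck FDA-approved drug library at 1 µM for 3 days.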
`CC1(C)O[C@@H]2C[C@H]3[C@@H]4CCC5=CC(=O)C=C[C@]5(C)[C@@]4(F)[C@@H](O)C[C@]3(C)[C@]2(C(=O)CO)O1` [Triamcinolone Acetonide] gave a relative cell viability of 1.02. `C[C@](N)(Cc1ccc(O)c(O)c1)C(=O)O` [Methyldopa] was tested, and the relative cell viability was 0.971. `NS(=O)(=O)c1cc2c(cc1Cl)NC(C(Cl)Cl)NS2(=O)=O` (stereo not given) [Trichlormethiazide] was tested, and the relative cell viability was 0.981. For `N=C(N)NC(=N)N1CCOCC1` [Moroxydine HCl], the relative cell viability was 0.965. Molecule `CN(C)CCC(c1ccc(Cl)cc1)c1ccccn1` (stereo not given) [Chlorpheniramine Maleate] has a relative cell viability of 0.208. `C[C@H]1C[C@@H]2[C@H]([C@@H](O)C[C@@]3(C)[C@H]2CC[C@]3(O)C(=O)CO)[C@@]2(C)C=CC(=O)C=C12` [Methylprednisolone] showed a relative cell viability of 1.09. `Cc1ccc(F)c(NC(=O)Nc2ccc(-c3cccc4[nH]nc(N)c34)cc2)c1` [Linifanib (ABT-869)] gave a relative cell viability of 0.927. For `COc1ccc(-n2nc(C(N)=O)c3c2C(=O)N(c2ccc(N4CCCCC4=O)cc2)CC3)cc1` [Apixaban], the relative cell viability was 0.89. `CCCCC1C(=O)N(c2ccccc2)N(c2ccccc2)C1=O` [Phenylbutazone] was tested, and the relative cell viability was 0.899. For `CN1CCN(CCOc2cc(OC3CCOCC3)c3c(Nc4c(Cl)ccc5c4OCO5)ncnc3c2)CC1` [Saracatinib (AZD0530)], the relative cell viability was 0.626. Work on `Nc1nc2c(ncn2COCCO)c(=O)[nH]1` [Aciclovir] yielded a relative cell viability of 1.06. `Cc1cccc(Nc2ccncc2S(=O)(=O)NC(=O)NC(C)C)c1` [Torsemide] showed a relative cell viability of 0.965. `COc1ccc2cc([C@H](C)C(=O)O)ccc2c1` [Naproxen Sodium] showed a relative cell viability of 0.686. Work on `Cc1ccc(NC(=O)c2ccc(CN3CCN(C)CC3)cc2)cc1Nc1nccc(-c2cccnc2)n1` [Imatinib Mesylate (STI571)] yielded a relative cell viability of 0.939. For `COc1nc(N)nc2c1ncn2[C@@H]1O[C@H](CO)[C@@H](O)[C@@H]1O` [Nelarabine], the relative cell viability was 1.08. `CCC[C@H](NC(=O)[C@@H]1[C@H]2CCC[C@H]2CN1C(=O)[C@@H](NC(=O)[C@@H](NC(=O)c1cnccn1)C1CCCCC1)C(C)(C)C)C(=O)C(=O)NC1CC1` [Telaprevir (VX-950)] gave a relative cell viability of 0.411. Work on `CN(CCOc1ccc(NS(C)(=O)=O)cc1)CCc1ccc(NS(C)(=O)=O)cc1` [Dofetilide] yielded a relative cell viability of 1.02. `CS(=O)(=O)c1ccc(C(=O)Nc2ccc(Cl)c(-c3ccccn3)c2)c(Cl)c1` [Vismodegib (GDC-0449)] gave a relative cell viability of 0.521. For `CC(=O)O[C@@]12CO[C@@H]1C[C@H](O)[C@@]1(C)C(=O)[C@H](O)C3=C(C)[C@@H](OC(=O)[C@H](O)[C@@H](NC(=O)OC(C)(C)C)c4ccccc4)C[C@@](O)([C@@H](OC(=O)c4ccccc4)[C@H]21)C3(C)C` [Docetaxel], the relative cell viability was 0.565. `Cc1ccc(NC(=O)c2ccc(CN3CCN(C)CC3)cc2)cc1Nc1nccc(-c2cccnc2)n1` [Imatinib (STI571)] gave a relative cell viability of 1.12. For `C[C@@H]1C/C=C/C=C/C=C/C=C/[C@H](O[C@@H]2O[C@H](C)[C@@H](O)[C@H](N)[C@@H]2O)C[C@@H]2O[C@](O)(C[C@@H](O)C[C@H]3O[C@@H]3/C=C/C(=O)O1)C[C@H](O)[C@H]2C(=O)O` [Natamycin], the relative cell viability was 0.0794. Work on `C=C1/C(=C\C=C2/CCC[C@]3(C)[C@@H]([C@H](C)CCCC(C)C)CC[C@@H]23)C[C@@H](O)C[C@@H]1O` [Alfacalcidol] yielded a relative cell viability of 0.249. `CC[C@H]1OC(=O)[C@H](C)[C@@H](O[C@H]2C[C@@](C)(OC)[C@@H](O)[C@H](C)O2)[C@H](C)[C@@H](O[C@@H]2O[C@H](C)C[C@H](N(C)C)[C@H]2O)[C@](C)(O)C[C@@H](C)CN(C)[C@H](C)[C@@H](O)[C@]1(C)O` [Azithromycin] gave a relative cell viability of 0.879. In the case of `CN(C)CCOc1ccc(/C(=C(/CCCl)c2ccccc2)c2ccccc2)cc1` [Toremifene Citrate], the relative cell viability was 0.956. `CC(C)Cc1ccc(C(C)C(=O)O)cc1` (stereo not given) [Ibuprofen] showed a relative cell viability of 0.765. In the case of `CC(C)[C@H](O)C(=O)N[C@@H](C)C(=O)N[C@@H]1C(=O)N(C)CCc2ccccc21`, the relative cell viability was 0.981. With `CC[C@H]1OC(=O)[C@H](C)[C@@H](O[C@H]2C[C@@](C)(OC)[C@@H](O)[C@H](C)O2)[C@H](C)[C@@H](O[C@@H]2O[C@H](C)C[C@H](N(C)C)[C@H]2O)[C@](C)(O)C[C@@H](C)C(=O)[C@H](C)[C@@H](O)[C@]1(C)O` [Erythromycin] the relative cell viability was 0.796. `COc1cc2c(Oc3ccc(NC(=O)C4(C(=O)Nc5ccc(F)cc5)CC4)cc3F)ccnc2cc1OCCCN1CCOCC1` showed a relative cell viability of 0.757. With `COCCc1ccc(OCC(O)CNC(C)C)cc1` (stereo not given) [Metoprolol Tartrate] the relative cell viability was 1.1. `Clc1ccc(C(c2ccccc2Cl)C(Cl)Cl)cc1` (stereo not given) [Mitotane] gave a relative cell viability of 1.16. `CN(C)[C@@H](CCOc1cccc2ccccc12)c1ccccc1` [Dapoxetine HCl] gave a relative cell viability of 1.08. `O=C(O)CSCC(=O)NC1CCSC1=O` (stereo not given) [Erdosteine] gave a relative cell viability of 0.979. Molecule `CCOC(=O)C1=C(C)NC(C)=C(C(=O)OC)C1c1cccc(Cl)c1Cl` (stereo not given) [Felodipine] has a relative cell viability of 1. `C[C@@H]1CN(c2c(F)c(N)c3c(=O)c(C(=O)O)cn(C4CC4)c3c2F)C[C@H](C)N1` [Sparfloxacin] was tested, and the relative cell viability was 0.71. Work on `Cn1ccnc1S` [Methimazole] yielded a relative cell viability of 0.994. With `CC(=O)N[C@@H](CS)C(=O)O` [Acetylcysteine] the relative cell viability was 0.834. In the case of `C[C@]12CC[C@@H]3c4ccc(O)cc4CC[C@H]3[C@@H]1CC[C@@H]2O` [Estradiol], the relative cell viability was 1.13. `OC(CNCC(O)C1CCc2cc(F)ccc2O1)C1CCc2cc(F)ccc2O1` (stereo not given) [Nebivolol] was tested, and the relative cell viability was 0.256. Molecule `CC(C)(C)c1cc(C(C)(C)C)c(NC(=O)c2c[nH]c3ccccc3c2=O)cc1O` [Ivacaftor (VX-770)] has a relative cell viability of 0.533. `C=C1/C(=C\C=C2/CCC[C@]3(C)[C@@H]([C@H](C)/C=C/[C@H](C)C(C)C)CC[C@@H]23)C[C@@H](O)C[C@@H]1O` [Doxercalciferol] gave a relative cell viability of 1.22.
